Screens (PubChem BioAssay)
A selection: hits, their analogues and other compounds. The true share with any hit is near 19%.
TDP1 cell CPT: growth inhibition of DT40 Tdp1-/-;hTDP1 cells with camptothecin (screen for TDP1 inhibitors); chicken DT40 Tdp1-/-;hTDP1 cells + 20 nM CPT, ATP luminescence, 48 h; Potency, µM (series often up to 46.2 µM), for the others: top-dose activity change, negative = growth inhibition, most hits filed as inhibitors; 420,000 compounds, 12% hits; note: nearly all actives have a fitted effect of over 55% in size
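Chicken DT40 Tdp1-/- cells stably complemented with human TDP1 were seeded at 400 cells/well in medium containing 20 nM camptothecin, exposed to pin-transferred compounds, and grown at 37 °C for at least 48 hr. Viability was read as ATP luminescence.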
HT1080NT lethal: kills 2HG-producing HT-1080-NT fibrosarcoma cells; HT-1080-NT fibrosarcoma viability, CellTiter-Glo ATP luminescence, 48 h; Potency, µM (top dose mostly 46.1 µM), for the others: at the highest dose activity, negative = less viability, usual class: cytotoxic; 360,000 compounds, 1.6% hits; AID 686970;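 note: NT is the 2HG producing partner of a matched IDH1 knockdown line; 0% = DMSO-treated cells and -100% = media-only wells without cells; nearly all actives have a fitted effect of over 55% in size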
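A 48-hour cytotoxicity screen used HT-1080-NT cells plated 2 hours before compound delivery. ATP-based CellTiter-Glo luminescence measured viability, normalized to DMSO and no-cell controls.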
KB-3-1 cytotox: kills parental KB-3-1 adenocarcinoma cells; Potency, µM (highest dose often 46.1 µM), most hits filed as cytotoxic; KB-3-1 viability, CellTiter-Glo ATP luminescence, 72 h; 400,000 compounds, 1.4% hits; AID 1347075; note: nearly all actives have a fitted effect of over 60% in size
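Using CellTiter-Glo luminescence, growth of non-resistant KB-3-1 adenocarcinoma cells is assessed 72 h after pin-tool compound addition at 37 °C. Normalized responses across the concentration series yield fitted curves.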
KB-V1 MDR tox: KB-V1 MDR subline cytotoxicity | KB-V1 MDR cells viability, CellTiter-Glo, 72 h | Potency, µM (top dose mostly 46.1 µM), usual class: cytotoxic | 400,000 compounds, 3.4% hits; note: nearly all actives have a fitted effect of over 60% in size
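Cytotoxicity toward P-gp-expressing KB-V1 cells was determined as loss of CellTiter-Glo luminescence after 72 h at 37 degrees C. Compounds were tested in quantitative HTS format across a concentration range, with curves fitted to normalized data.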
HT1080 IDH1KD tx: kills HT-1080 cells with IDH1 knockdown; Potency, µM (series often up to 46.1 µM), for the others: at the highest dose activity, negative = toxicity, most hits filed as cytotoxic; HT-1080 IDH1 knockdown viability, ATP luminescence, 48 h; 360,000 compounds, 2% hits; AID 686971;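 note: 0% = DMSO wells and -100% = cell-free medium wells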
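In this qHTS, HT-1080 cells depleted of IDH1 are exposed for 48 h at 37 °C to compound titrations. Toxicity is scored from CellTiter-Glo luminescence, with DMSO as full viability and medium alone as none.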
TDP1 cell noCPT: qHTS for Inhibitors of human tyrosyl-DNA phosphodiesterase 1 (TDP1): qHTS in cells in absence of CPT; Potency, µM (top dose mostly 46.2 µM), for the others: at the highest dose activity change, negative = growth inhibition, usual class: inhibitors; AID 686978, 2013; DT40 Tdp1-/- hTDP1 cells, no CPT, ATP luminescence, 48 h; 420,000 compounds, 15% hits; note: nearly all actives have a fitted effect of over 55% in size
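Readout: luminescence from CellTiter-Glo after 30 min in the dark at RT. Cells: DT40 Tdp1-/- with stable hTDP1, 400/well. Exposure: compounds alone, ≥48 hr, 37 °C.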
* = called active by the depositor; i = inactive; u = inconclusive; x = not tested or not shown; ! = not active in a repeat; [ ] = remark or other dose. Calls come from the whole dose curve; as a rule, active = well fitted curve in the direction sought with a large enough effect; inconclusive = small, poorly fitted or top-dose-only effect, or another doubt; inactive = no such curve, though single readings can be large; an effect the other way counts as inactive or inconclusive. Unless noted, % is set by controls: 0 for no effect and ±100 for the full control effect; potency is the fitted concentration of half-maximal effect.

SMILES	TDP1 cell CPT	HT1080NT lethal	KB-3-1 cytotox	KB-V1 MDR tox	HT1080 IDH1KD tx	TDP1 cell noCPT
Cc1nn(Cc2ccc(Cl)c(Cl)c2)c(C)c1NC(=O)c1noc2c1CCCCC2	12µM*	-3%[9.24 µM]	i	i	-14%	13µM*
CN1CCN(S(=O)(=O)c2cccc(C(=O)Nc3sc4c(c3-c3nc5ccccc5[nH]3)CCCC4)c2)CC1	15µM*	-20%	i	i	-22%	13µM*
CC1=C(C(=O)N(C(C)C)C(C)C)CC(CC(=O)NCc2cccc3ccccc23)C(=O)N1Cc1ccc(C(C)(C)C)cc1 (stereo not drawn)	u	u	23µM*	u	u	u
O=S(=O)(NCC(c1ccco1)N1CCN(c2ccc(F)cc2)CC1)c1cc(F)ccc1F (stereo not drawn)	18µM*	x	x	x	x	16µM*
COc1ccc(CCNC(=O)CN(c2ccc(OC)c(OC)c2)S(=O)(=O)c2ccccc2)cc1OC	-9%	2%	i	i	-1%	-1%
COC1=C(C)C(=O)C2=C(C1=O)C1C3CC4=C(C(=O)C(OC)=C(C)C4=O)C(CNC(=O)C(C)=O)N3C(C#N)C(C2)N1C (stereo not drawn)	0.041µM*	18µM*	0.1µM*	2.3µM*	0.082µM*	0.026µM*
COc1ccc(OC)c(C2=NOC(C(=O)Nc3cc(C)on3)C2)c1 (stereo not drawn)	-15%	1%	i	i	1%	18%
C[C@H]1NC(=O)[C@@]2(C)[C@H](c3ccccc3)[C@H]3COc4ccccc4[C@@H]3N2C1=O	u	10%	i	i	4%	u
COc1cc(C2C(=O)N(C3CCCCCC3)CC(=O)N2Cc2ccccc2)ccc1OC(C)C (stereo not drawn)	u	x	x	x	x	23µM*
CCOc1ccccc1NC(=O)C(Cc1ccccc1)NS(=O)(=O)c1ccc2c(c1)oc(=O)n2C (stereo not drawn)	u	x	i	i	x	8%
O=C(NCCCO)/C(=C/c1ccc(-c2cccc([N+](=O)[O-])c2)o1)NC(=O)c1ccccc1	0%	-29%	i	i	u	-25%
COc1ccc(CCNC(=O)c2ccnc(C(C)(C)C)c2)cc1OC	4%	-6%	i	u	1%	u
O=C1O[C@@H]2[C@@H](O)[C@H](O)O[C@@H]2[C@H]1O	10%	x	x	x	x	0%
Cc1cc(=O)[nH]c(Nc2ccccc2C)n1	-3%	6%	i	i	11%	-10%
Cc1ccc(-n2ncc3c(NC4CCCCC4)ncnc32)cc1Cl	21µM*	x	i	i	x	16µM*
Cc1ccc(NC(=O)N2CCCC2C(=O)NCCc2ccccc2)cc1 (stereo not drawn)	6%	7%	i	i	5%	1%
COc1ccc(-c2nc(N)nc(N)n2)c(O)c1	15µM*	-6%	i	i	-7%	16µM*
Cc1cccc(NC(=O)c2sc3nc4c(cc3c2N)CCCCCC4)c1C	1.5µM*	x	u	i	x	0.65µM*
Cc1ccccc1/C=C/c1nc2ccccc2c(=O)[nH]1	16µM*	-22%	u	u	-25%	u
COc1ccccc1-c1nnc(SCC(=O)c2ccc(Cl)cc2)n1-c1ccccc1	x	x	i	u	x	x
CC(C)N(Cc1nc(-c2ccccc2)no1)C(=O)COc1ccccc1	u	4%	i	i	2%	u
CCOC(=O)c1cnc2ccc(Br)cc2c1NCCN1CCOCC1	21µM*	x	i	i	x	21µM*
CCOC(=O)[C@H](CCc1ccccc1)N[C@H]1CCc2ccccc2N(CC(=O)O)C1=O	u	19%	i	i	-1%	21µM*!
CCC(CC)C(=O)N(C)c1c(C)nc2c(OCc3ccc(C(F)(F)F)cc3)cccn12	23µM*	u	i	i	u	18µM*
CC(CC(=O)Nc1ccc(Cl)c([N+](=O)[O-])c1)c1ccccc1 (stereo not drawn)	u	u	u	i	u	u
SMILES	TDP1 cell CPT	HT1080NT lethal	KB-3-1 cytotox	KB-V1 MDR tox	HT1080 IDH1KD tx	TDP1 cell noCPT
CCN(CC(=O)Nc1cccc(C(C)=O)c1)S(=O)(=O)c1ccc(OC)cc1	2%	2%	i	u	0%[9.24 µM]	u
Cc1c(C(=O)NCc2ccc3c(c2)OCO3)sc2nc(-c3ccccc3)cn12	u	4%	i	i	7%	15µM*
N#C/C(=C\c1c(Cl)cccc1Cl)c1nc2ccccc2[nH]1	u	-19%	i	i	u	-26%
FC(F)(F)c1ccccc1-c1cc(NCCN2CCOCC2)ncn1	-4%	x	x	x	x	-1%
O=S1(=O)CCO[C@H]2Cc3ccccc3[C@H]2N1Cc1ccccc1Br	u	-1%	u	i	2%	23µM*
COc1ccccc1/C=C/C1(C(=O)NC2CCCC2)CC(=O)N1c1ccc(C)cc1 (stereo not drawn)	u	u	21µM*	2.9µM*	u	23µM*
Cc1ccc(OCc2nnc(NC(=O)c3ccco3)s2)cc1	-15%	11%	i	i	13%	-13%
Cc1ncsc1CCOC(=O)c1ccc(N2CCOCC2)c([N+](=O)[O-])c1	-7%	1%	i	i	-2%	17%
Cc1ccccc1-n1c(/C=C/c2c(C)n(C)c3ccccc23)nc2ccccc2c1=O	6.5µM*	x	x	x	x	8.2µM*
COc1ccc(O)c(/C=N/NC(=O)CCC(=O)Nc2ccc(C)cc2)c1	u	-6%	i	i	-11%	21µM*
C/C(Cn1nnc([N+](=O)[O-])n1)=N\NC(=O)c1cccc(Cl)c1	16µM*	u	i	i	u	u
O=S(=O)(NCCc1nnc2ccc(SCc3ccc(C(F)(F)F)cc3)nn12)c1ccccc1	15µM*	x	i	i	x	u
O=C(NNC(=S)NC(=O)c1cccc([N+](=O)[O-])c1)c1ccc(Br)cc1	16µM*	-9%	u	i	u	21µM*
CCc1ccc2nc(NC(=O)c3cc(C)on3)sc2c1	9.2µM*	9.2µM*	7.3µM*	8.2µM*	6.5µM*	8.2µM*
